BCR signal inh: qHTS Assay to Find Inhibitors of Chronic Active B-Cell Receptor Signaling; ABC-DLBCL IkBa-CBG/CBR reporter, luminescence ratio, 4 h; Potency, µM (series often up to 46.1 µM), without a hit: at the highest dose activity change, negative = inhibition, hits mostly inhibitors; 340,000 compounds, 0.05% hits; active = well fitted inhibition curve with a large enough effect in the signal ratio, with a control signal flat, not every such curve was filed as active; inconclusive = small, poorly fitted or top-dose-only effect, or effect the other way, or a change in a side signal; the % refers to the signal ratio;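 note: potency is the fitted concentration of half-maximal effect; plate controls were basal doxycycline-induced cells for no effect and cells given 10 µM MG132 for full effect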
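TMD8 human ABC-DLBCL cells with doxycycline-inducible IκBα–green luciferase fusion and unfused red luciferase, in 0.5% FBS medium; compounds up to 46 uM, 4 h at 37C. Green/red luminescence ratio, filter-overlap corrected, fitted to concentration-response curves.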
PINK1 modulator: A Quantitative High throughput Screen to Identify Chemical Modulators of PINK1 Expression. 410,000 compounds, 0.2% hits. PINK1 immunofluorescence, high-content cytometry, 24 h. AID 624263, 2012. Potency, µM (titrated, usually from 76.6 µM), without a hit: top-dose activation (PINK1 increase), hits mostly activators; active = well fitted activation curve with a large enough effect; inconclusive = small, poorly fitted or top-dose-only effect; cell line not stated here; note: potency is the fitted concentration of half-maximal effect; % of control where 0% means no effect; nearly all actives have a fitted effect of over 65% in size
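Decision-based qHTS: stable cells, 24 h exposure to five compound concentrations, CCCP as control. Fixed cells stained for PINK1 plus nuclear, mitochondrial and cell markers, cytometer read.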
PKM2 act: qHTS Assay for Activators of Human Muscle isoform 2 Pyruvate Kinase; purified PKM2, Kinase-Glo ATP luminescence, activation; response scale: 0% is enzyme alone, no compound; Potency, µM (highest dose often 57.5 µM), without a hit: at the highest dose activation, most hits filed as activators; 260,000 compounds, 0.34% hits; note: potency is the fitted concentration of half-maximal effect; % is set by controls: 0 for no effect and ±100 for the full control effect; nearly all actives have a fitted effect of over 55% in size
Target sequence (P14618 whole entry, looked up, canonical isoform): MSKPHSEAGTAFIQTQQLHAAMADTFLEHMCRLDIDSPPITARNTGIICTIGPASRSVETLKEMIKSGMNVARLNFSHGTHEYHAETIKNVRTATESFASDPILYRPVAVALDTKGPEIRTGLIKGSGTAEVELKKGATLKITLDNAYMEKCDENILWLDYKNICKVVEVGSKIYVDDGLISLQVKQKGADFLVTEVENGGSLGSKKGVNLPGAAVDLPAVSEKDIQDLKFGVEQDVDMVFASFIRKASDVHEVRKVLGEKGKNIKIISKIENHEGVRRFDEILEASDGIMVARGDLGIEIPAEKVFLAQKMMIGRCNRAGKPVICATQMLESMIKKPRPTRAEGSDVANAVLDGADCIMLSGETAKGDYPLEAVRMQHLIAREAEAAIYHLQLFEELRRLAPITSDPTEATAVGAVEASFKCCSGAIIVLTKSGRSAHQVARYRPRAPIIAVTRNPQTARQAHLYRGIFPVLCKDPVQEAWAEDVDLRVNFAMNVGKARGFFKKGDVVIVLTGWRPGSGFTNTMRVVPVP
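hPK-M2, >95% pure; 0.1 mM ADP / 0.5 mM PEP final; imidazole pH7.2 buffer w/ 7 mM MgCl2, 50 mM KCl; 1 h RT; Kinase-Glo lum. Intermediate enzyme activity for dual inhibitor/activator qHTS.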
miR-21 reporter: qHTS Assay for Modulators of miRNAs and/orActivators of miR-21 | 340,000 tested, under 10 active | AID 2288, 2010 | Potency, µM (top dose mostly 38.3 µM), for inactives: top-dose activity change, positive = activation, hits mostly activators | HeLa miR-21 FLuc reporter, luciferase, 48 h;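 note: % of control where 0% means no effect; miR-21 action dims this reporter so a rising signal means less miR-21 action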
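Compounds were titrated across several concentrations (up to approximately 40 uM) and incubated 48 hours with HeLa miR-21-FLuc reporter cells (miR-21 target sequence downstream of FLuc, endogenous miR-21). Readout was firefly luciferase luminescence after lytic detection reagent.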
Pin1 inhibitor: qHTS Assay to Find Inhibitors of Pin1; Peptidyl-prolyl cis-trans isomerase NIMA-interacting 1 (Homo sapiens), Q13526; Pin1 FP peptide displacement, HiFluor488, 10 min; Potency, µM (doses to about 115 µM), for the others: top-dose activity, negative = inhibition, most hits filed as inhibitors; 390,000 compounds, 0.009% hits; AID 504891, 2011; active = well fitted inhibition curve with a large enough effect in the polarisation, with a control signal flat, not every such curve was filed as active; inconclusive = small, poorly fitted or top-dose-only effect, or effect the other way, or a change in a side signal; inactive = no such curve, though single readings can be large or run the other way; the % refers to the polarisation; note: potency is the fitted concentration of half-maximal effect; % is set by controls: 0 for no effect and ±100 for the full control effect
Target sequence (Q13526 whole entry, looked up): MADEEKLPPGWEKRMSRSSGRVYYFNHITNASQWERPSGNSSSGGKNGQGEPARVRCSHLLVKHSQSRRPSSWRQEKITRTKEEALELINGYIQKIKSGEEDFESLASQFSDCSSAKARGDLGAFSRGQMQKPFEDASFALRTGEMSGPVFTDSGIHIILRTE
B2AR arrestin: qHTS assay of beta-arrestin-biased ligands of beta2-adrenergic receptor | Beta-2 adrenergic receptor (Homo sapiens), P07550 | beta-arrestin recruitment to beta2AR, cell-based reporter | Potency, µM (top dose mostly 46.1 µM), for the others: top-dose activation, most hits filed as activators | 330,000 compounds, 0.02% hits | AID 492947, 2010;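 note: potency is the fitted concentration of half-maximal effect; 0% = DMSO controls and full agonism = EC100 isoproterenol or metaproterenol; nearly all actives have a fitted effect of over 65% in size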
Numbers without * were called inactive; u = inconclusive; x = not tested or not shown; [ ] = another dose, or the depositor's remark. Compounds with a hit are over-represented: about 0.46% of the library has one in this group of screens. Unless noted, calls come from the whole dose curve; as a rule, active = well fitted curve in the direction sought with a large enough effect; inconclusive = small, poorly fitted or top-dose-only effect, or another doubt; inactive = no such curve, though single readings can be large; an effect the other way counts as inactive or inconclusive.

SMILES | BCR signal inh | PINK1 modulator | PKM2 act | miR-21 reporter | Pin1 inhibitor | B2AR arrestin
COc1ccc(OC)c(Nc2nc(=O)c3cccnc3s2)c1 | u | -0.5% | 8.91µM* | -4.7% | u | -0.2%
Cc1ccc(NS(=O)(=O)c2ccc3c(c2)N(C)CCO3)cc1C | x | x | x | x | 3.5% | x
COc1ccccc1-n1c(=O)c(C#N)c(-c2ccc([N+](=O)[O-])cc2)c2cc(C(=O)c3cc(F)ccc3O)cnc21 | u | 1.8% | -1.2% | -9.7% | -0.1% | -0.3%
O=C(NCc1cccs1)C1CCN(S(=O)(=O)c2ccccc2F)CC1 | -5.0% | 0.6% | 14.1µM* | 4.5% | -11.7% | -0.9%
c1ccc(-c2ccc(-c3csnn3)cc2)cc1 | u | 10.5% | -3.8% | -39.5% | 0.7% | -0.1%
CC(=O)c1ccc(Nc2c([N+](=O)[O-])ccc3nonc23)cc1 | 3.7% | -1.2% | x | -0.1% | -3.8% | 0.3%
Cc1ccc(Nc2nc(=O)c3cccnc3s2)cc1 | -0.3% | 1.0%[38.3 µM] | -1.5% | -30.6% | -0.4% | 0.4%
CCCC(=O)OCCNc1cc(Sc2nccn2C)c2nonc2c1[N+](=O)[O-] | 2.91µM* | 1.4% | u | u | 4.3% | -1.8%
Cc1ccc2cc3c(N)c(C(=O)Nc4c(C)[nH]c(=O)[nH]c4=O)sc3nc2c1 | u | 31.6µM* | 20.1% | 1.6% | u | 0.5%
Cc1ccc(S(=O)(=O)CCSc2nc(C)cc(C)c2C#N)cc1 | -7.5% | 2.1%[38.3 µM] | 25.1µM* | -1.1% | 1.4% | -0.4%
O=C(Nc1ccccc1)N1CCC(c2nc(-c3ccc(S(=O)(=O)N4CCOCC4)cc3)no2)CC1 | -12.6% | 12.6µM* | -1.1% | 23.0% | 2.3% | 0.3%
O=C(NCCOc1ccccc1)c1cccc2c1C(=O)c1ccc(Cl)cc1S2(=O)=O | 6.3% | 3.7% | x | x | -0.4% | 0.2%
CC(C)(C)C(=O)CSc1ncnc2c1cnn2Cc1ccccc1 | u | 1.3% | x | -0.6% | -6.5% | 0.5%
COc1ccc(OC)c(-c2ccc(O)c(CN3CCc4c([nH]c5ccccc45)C3)c2)c1 | x | -0.5% | x | x | x | x
COc1ccc(C(=O)Nc2cc3c4c(c2)C(C)C(=O)N4CCC3)c(OC)c1 (configuration not stated) | -10.1% | 13.3% | x | x | -12.3% | -0.6%
CCOC(=O)c1c(-c2ccc(C)o2)csc1NC(=S)NC(=O)c1ccccc1Br | 18.1% | 19.2%[38.3 µM] | 3.16µM* | -2.0% | 11.2% | 0.0%
Cc1onc(-c2c(F)cccc2Cl)c1C(=O)Nc1nnc(C(F)(F)F)s1 | u | 15.8µM* | -0.2% | 29.0% | -6.3% | 0.1%
COc1ccc(C(=O)N2CCC(n3c(C)nc4cc(F)ccc43)CC2)cc1 | u | -0.4% | 11.2µM* | 0.8% | 8.0% | 0.0%
O=C1Cc2cc(S(=O)(=O)N3CCN(c4cccc(C(F)(F)F)c4)CC3)ccc2N1 | x | x | x | x | 23.1%[230 µM] | x
COC(=O)c1ccc(Nc2c([N+](=O)[O-])ccc3nonc23)cc1 | 3.6% | 14.1µM* | x | 0.2% | u | -0.1%
Cc1ccc(NS(=O)(=O)c2cc3c(cc2-c2ccsc2)NC(=O)CO3)cc1C | x | x | x | x | -5.6% | x
CCC1(C2CCN(Cc3ccc(OC)cc3)CC2)NC(=O)N(CC2COc3ccccc3O2)C1=O (configuration not stated) | x | -0.3% | x | x | x | x
Cc1ncc2c(c1CNC(=O)c1ccccc1F)CCN(C(=O)c1ccccc1-n1cccn1)C2 | x | 0.5% | x | x | x | x
O=C(/C=C\c1ccccc1OC(=O)c1ccccc1F)c1cc2ccccc2o1 | 13µM* | -3.9% | 7.2% | 20.5% | 10.8% | -0.5%
O=c1c2ccccc2nc2sc(NCc3ccc([S+](=O)([O-])c4ccccc4)cc3)nn12 | x | x | x | x | -2.2% | x
SMILES | BCR signal inh | PINK1 modulator | PKM2 act | miR-21 reporter | Pin1 inhibitor | B2AR arrestin
COc1ccc(CN2CCOc3ccc(C(O)c4cccnc4)cc3C2)c(OC)c1OC (configuration not stated) | x | 0.1% | x | x | x | x
Cc1ccc(-c2nn(-c3cccc(F)c3)cc2CN2CCN(c3ccccn3)CC2)o1 | 9.0% | 1.0% | 15.8µM* | 16.3% | 30.9% | -0.5%
CCN(CC)S(=O)(=O)c1cc([N+](=O)[O-])ccc1N=Nc1c(O)[nH]c2ccccc12 | u | 11.2µM* | -4.6% | -0.9% | 25.3% | -2.1%
COc1ccc(CC(=O)n2[nH]c(=O)ccc2=O)cc1OC | 8.4% | 1.5% | 8.91µM* | -3.1% | 2.9% | 0.3%
CCOC(=O)c1sc(NC(=O)CSc2nnnn2-c2ccccc2)nc1C | 4.0% | 0.0%[38.3 µM] | 2.5% | -0.5% | 21.7% | -0.7%
CCc1c(C)nc2ncnn2c1N1CCC(C(=O)Nc2ccc(C)cc2)CC1 | -2.5% | u | 7.0% | 26.6% | -2.5% | -0.1%
CCCCNc1c(-c2ccc(Sc3ccc(OC)cc3)cc2)nc2cc(C)ccn12 | u | 28.2µM* | x | x | 6.9% | -0.1%
Cc1cc(C(=O)NCc2nc(-c3cccc(NC(=O)c4ccccc4)c3)oc2C)nc(C)n1 | x | -0.4% | x | x | x | x
CCN(Cc1ccncc1)Cc1ccc2c(c1)CN(C(=O)c1cccc(-n3nc(C)cc3C)c1)CCO2 | x | -0.2% | x | x | x | x
COC(=O)c1c(OCc2cccnc2)cc(=O)n2c1CCN(Cc1cc3c(cc1Cl)OCO3)CC2 | x | 0.5% | x | x | x | x
COCCC(=O)NCC1Cc2cc(Cl)cc(-c3ccc4[nH]ccc4c3)c2O1 (configuration not stated) | x | 2.0% | x | x | x | x
O=C(COc1ccc(S(=O)(=O)NCc2ccccc2)cc1Cl)NCc1ccccn1 | 0.3% | 0.3% | x | -1.5% | -2.6% | -0.4%
O=S(=O)(Nc1ccccc1)c1ccc(-c2csnn2)cc1 | -4.5% | 0.2% | 14.1µM* | 7.0% | 4.3% | 0.5%
COc1cc(=O)n2c(c1C(=O)N(C)Cc1nccs1)CCN(Cc1cc(C)cc(C)c1)CC2 | x | 0.1% | x | x | x | x
CCC(Oc1ccc(F)cc1)C(=O)Nc1nc(-c2ccc(F)cc2)ns1 (configuration not stated) | x | 28.2µM* | x | u | -3.3% | x
CCCC[n+]1c(/C=C/c2c(OC)cc(OC)cc2OC)ccc2ccccc21 | x | 5.62µM* | x | x | x | x
COc1cccc(NC(=O)CN(c2ccc([N+](=O)[O-])cc2)S(=O)(=O)c2ccccc2)c1 | u | 0.8% | 3.98µM* | 9.4% | -5.7% | 4.9%
COc1cc2ncnc(N(C)Cc3cccs3)c2cc1-c1ccc2c(c1)OCO2 | x | x | x | x | 5.8% | x
O=[N+]([O-])c1ccc2[nH]c(O)c(N=Nc3ccc(F)cc3)c2c1 | 2.9% | 28.2µM* | x | 2.4% | -0.5% | 0.0%
Cc1nn(-c2ccccc2)c(N2CCCC2)c1/C=N/NC(=O)c1cc2ccccc2cc1O | u | 15.8µM* | 3.5% | -3.5% | u | -0.6%

Bioassay records from PubChem BioAssay.
